AI-2 QS mod = Vibrio harveyi AI-2 quorum sensing modulators, primary screen, JMH597 strain, luminescence/OD600 ratio. Vibrio harveyi JMH597 AI-2 luminescence/OD600 ratio, 9 h; stronger effect = lower value; strain lacks LuxN and CqsS sensors; 0 = neutral-control median. activity change, % at 7.5 µM. 300,000 tested, 0.4% active. AID 2094, 2009; in the data active = activity change below about -75%, passing the limit was not always enough; inconclusive = no clear call, values can overlap the other calls;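 note: luminescence divided by OD600 gain over 9 h not by final OD600 alone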
aDG glyco up = activators of alpha-DG glycosylation, primary screen, uHTS, Pro5-aDG cells, AlphaScreen. alpha-DG glycosylation AlphaScreen (IIH6); 0% Pro5, 100% B10-LARGE cell signal. activation, % at 10 µM. 360,000 tested, 0.22% active. AID 624168, 2012;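 active = activation of at least 8% versus controls, or a plate z-score of at least 8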;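 note: Pro5 are CHO cells carrying HIG-tagged alpha-DG that lacks glycosylation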
ARNT-TACC3 inh = disruptors of ARNT/TACC3 protein interaction, primary screen, biochemical, AlphaScreen, single concentration. Transforming acidic coiled-coil-containing protein 3 (Homo sapiens), Q9Y6A5. AlphaScreen His-ARNT PAS-B/GST-TACC3 binding, luminescence; TACC3 fragment carries E629A point mutation. inhibition, % at 9.99 µM. 390,000 tested, 0.66% active. AID 623870, 2012;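 active = mean inhibition of replicates at least 50% and at least half of replicates each reaching 50%; inconclusive = half or more replicates reach 50% but mean below 50%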;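 note: 0% = complete ARNT plus TACC3 wells and 100% = ARNT alone without TACC3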
Bfl-1 A1 inh = caspase 3/7 activation in MEF A1-2A-BIM cells, primary screen, A1 inhibitor project, cell-based, luminescence, HTS; Caspase-Glo 3/7 luminescence, 3 h; percent of clofoctol response, vehicle zero; caspase activation, % (concentration not given with the values); 330,000 tested, 0.066% active; AID 2462, 2010;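 active = over half of replicate activation scores above 10%, or exactly half above 10 with the replicate mean above 10; inconclusive = replicate mean below 10 yet half the replicates above 10; inactive = over half of replicates below 10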
SUMO Mot1 rescue = yeast Mot1-301 growth rescue at high temperature, primary screen, SUMOylation pathway inhibitor project, S. cerevisiae, ATP luminescence, 38.5C. growth rescue, % at 18.8 µM. 320,000 tested, 1% active. S. cerevisiae Mot1-301 growth rescue; percent above DMSO median, 100 means doubled;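 active = every valid replicate shows activation above 250% relative to neutral control wells; inactive = the rest, any valid replicate at or below 250%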;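 note: OY570 slx delta 5 strain wells were the positive control but not used for scaling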
Yeast Mot1 SUMO = growth restoration of Mot1-301 yeast on galactose, dose response, SUMO pathway inhibitor project, whole organism, S. cerevisiae, ATP luminescence, cherry-picked samples; shares compounds with SUMO Mot1 rescue; growth activity, percent, % at 42 µM; 2,300 tested, under 10 active; S. cerevisiae Mot1-301 galactose growth, 24 h; -100 = growth of slx-deleted rescue strain; AID 493004, 2010;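 active = Signal drops as the depositor expects, and the fitted half-maximal dose is no more than ten times the top valid tested dose; inconclusive = Poor fit, or a flat curve whose signal drops by 30% to 70%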;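 note: more negative values mean stronger growth rescue toward the control strain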
Active calls of the source: *; ? = inconclusive; . = no result given; + = active, no number; ! = not confirmed by another sample. The list is not random: actives were taken first. Their share in the collection is about 1.8%.

SMILES	AI-2 QS mod	aDG glyco up	ARNT-TACC3 inh	Bfl-1 A1 inh	SUMO Mot1 rescue	Yeast Mot1 SUMO
CC(C)NC(=O)Nc1ccc2c(c1)C(=O)N([C@H](C)CO)C[C@H](C)[C@H](CN(C)C(=O)Nc1ccc3c(c1)OCO3)OCCCC[C@H](C)O2	.	.	-6	.	.	.
CCn1c(=O)cc(SCC(=O)Nc2cccnc2)c2ccccc21	7	0	8	1	19	.
Cc1cccc(Cl)c1NC(=S)N1CCN(c2ccc([N+](=O)[O-])cn2)CC1	22	0	-16	0	24	.
CN(CC(=O)Nc1ccccc1Sc1ccccc1)Cc1nc2ccccc2c(=O)[nH]1	16	0	0	0	704*	0
N/C(=N\N=C\c1ccc(O)cc1)c1nonc1N	13	0	-1	-6	488*	-1
COc1cccc(C(=O)NCCCNC(=O)c2cccc(OC)c2)c1	5	0	-3	2	4	.
CC(C)Cn1c(N)cc(=O)n(C)c1=O	17	0	-3	1	-7	.
CCOc1ccc(Cl)cc1CNc1nnnn1CC	22	0	-2	0	464*	1
CC(=O)Nc1cc2nn(-c3ccccc3)nc2cc1Cl	9	0	.	0	553*	0
CCOc1cc(C(N)=O)cc(Cl)c1OCc1ccccc1	16	0	-5	0	442*	0
O=C(CCSCCC(=O)NCc1ccco1)NCc1ccco1	.	.	.	0	7	.
C/C=C/c1ccc([C@@H]2[C@@H](CO)N(C(C)=O)[C@H]2CN(C(=O)COC)C(C)C)cc1	.	.	5	.	.	.
Cc1ccc(C(=O)N(CCCN(C)C)c2nc3ccc(Cl)cc3s2)cc1C	13	2	15	0	118	.
CN(C)CCNC(=O)c1scc2c1CCCC2	21	0	0	0	824*	0
Cc1ccc(S(=O)(=O)NCC(C)n2cncn2)cc1 (stereo not given)	15	0	-5	0	533*	1
CCOC(=O)N1CCN(C(=O)C2CCN(C(=O)Nc3ccccc3)CC2)CC1	.	0	.	0	4	.
COc1ccc2sc(N(CCN(C)C)C(=O)c3ccc4ccccc4c3)nc2c1	-6	4	8	0	2	.
COc1ccc(CCNC(=O)Cn2nnc(-c3ccc(N4CCOCC4)cc3)n2)cc1OC	12	0	6	-2	710*	0
Cc1cc(-c2ccc(C(C)C)c(S(=O)(=O)N3CC(=O)Nc4ccccc43)c2)on1	8	-1	11	2	581*	-1
CCCCC(=O)NC(=S)Nc1cccc(C(=O)O)c1	19	0	-7	0	+	0
O=C1CN(C(=O)COC(=O)COc2ccc3c(c2)CCC3)c2ccccc2N1	-44	0	41	-2	586*	0
CN(C(=O)COc1ccc(Cl)cc1)C1(C)CCS(=O)(=O)C1 (stereo not given)	11	0	-4	0	-3	.
COC(=O)c1ccccc1NC(=O)c1cnn2c(C)cc(C)nc12	0	0	2	0	892*	1
CN(C)CC/C=C1\c2ccccc2Sc2ccc(Cl)cc21	21	0	25	0	497*!	0
Cc1ccc(NC(=O)NNC(=O)Cn2nc(-c3ccccc3)c(-c3ccccc3)c(C#N)c2=O)cc1	38	0	0	0	364*	0
SMILES	AI-2 QS mod	aDG glyco up	ARNT-TACC3 inh	Bfl-1 A1 inh	SUMO Mot1 rescue	Yeast Mot1 SUMO
COc1ccc(NC(=O)c2ccc(-c3csc(C)n3)cc2)cc1	33	0	-7	-1	796*	0
Cc1cc(N2CCN(C)CC2)nc2ccc(NC(=S)N3CCC4(CC3)OCCO4)cc12	-2	0	0	0	+	0
COc1ccc(C(=O)OCC(=O)NC(Cc2ccccc2)C(C)=O)cc1S(=O)(=O)N1CCCC1 (stereo not given)	.	0	3	.	.	.
Cc1cc(C(=O)NN)n[nH]1	12	0	5	1	590*	0
CC(NCCC1(C(C)C)CCOC(C)(C)C1)c1cccs1 (stereo not given)	17	0	-5	-1	-8	.
O=C(NC(=S)NNC(=O)c1ccc(Cl)cc1Cl)c1cccnc1	80	0	11	1	.	.
O=C(Nc1nnc(S(=O)(=O)Cc2ccc(F)cc2)s1)c1ccccc1F	24	0	32	0	-1	.
COc1ccc(CNC(=O)C[C@H]2CC[C@H]3[C@H](COc4ccc(NC(=O)C5CC5)cc4C(=O)N3C)O2)cc1	.	.	12	.	.	.
COc1ccccc1C(=O)NCCNc1ccc([N+](=O)[O-])cc1Cl	30	0	-2	0	456*	-1
COc1cc(C(=O)NC(CCSC)C(=O)Nc2ccc(N3CCOCC3)cc2)cc(OC)c1OC (stereo not given)	.	0	.	.	.	.
CC1CCN(CCCCOc2ccc(Cl)cc2)CC1	17	0	-2	0	427*	0
CCOc1ccc(S(=O)(=O)N2CCC(C(=O)N3CCN(c4ccccc4)CC3)CC2)cc1	30	0	6	0	487*	0
Cc1ccc(S(=O)(=O)Oc2ccccc2N2C(=O)C3CC=CCC3C2=O)cc1 (stereo not given)	-9	0	-8	1	+	-1
CSc1ccccc1-n1nnnc1SCC(=O)Nc1ccccc1C	16	0	7	0	506*	0
O=C1OC(Cc2ccccn2)C(O)=C1C1=NCCCCN1 (stereo not given)	46	0	.	-1	-26	.
O=C(Nc1ccc2c(c1)CCCN2C(=O)c1cccs1)c1cccc(F)c1	46	0	5	-2	566*	-1
CN1C(=O)c2cccc3c(Br)ccc(c23)C1=O	13	0	.	0	0	.
c1ccc2cc(C3CCCCC3)ncc2c1	.	0	-12	-2	738*	0
